The source of these data is PubChem BioAssay (NCI).

The nature of assay [1]: NCI Yeast Anticancer Drug Screen. Data for the rad50 strain (AID 155).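 Note: 0% = growth of vehicle-only cultures of the same strain.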 The conditions noted are these: S. cerevisiae rad50 strain growth inhibition, stronger effect = higher value. Put shortly:
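Vehicle-treated cultures provide the reference for the growth inhibition reported for compound-exposed, repair-deficient yeast.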

Assay [2] is described as follows: NCI Yeast Anticancer Drug Screen. Data for the mec2-1 strain (AID 157). The conditions noted are these: S. cerevisiae mec2-1 strain, stronger effect = higher value. The method in brief: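 Using mec2-1 yeast: add compound, measure growth, express inhibition versus vehicle-treated cultures.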
A short description of assay [3]: NCI Yeast Anticancer Drug Screen. Data for the sgs1 mgt1 strain (AID 161).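 Note: 0% = growth of cultures given vehicle only.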 The conditions noted are these: S. cerevisiae sgs1 mgt1 strain, stronger effect = higher value. The method in brief: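 This yeast growth screen uses a strain with defined DNA-repair lesions; compound-treated growth is compared with vehicle-treated growth.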
Assay [4] can be described thus: NCI Yeast Anticancer Drug Screen. Data for the cln2 rad14 strain (AID 165).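 Note: 0% = growth equal to vehicle treated cultures.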 The conditions noted are these: S. cerevisiae cln2 rad14 strain, stronger effect = higher value. Put shortly:
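Yeast strain cln2 rad14, bearing defects in cell cycle control and DNA repair, serves as the test system; values reflect growth inhibition compared with vehicle.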

Assay [5] is described as follows: NCI Yeast Anticancer Drug Screen. Data for the bub3 strain (AID 167). The settings on record: S. cerevisiae bub3 mutant strain, stronger effect = higher value. Put shortly: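 Mutant yeast screening strain plus compound; vehicle-treated cultures serve as the 0% inhibition reference.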
The nature of assay [6]: NCI Yeast Anticancer Drug Screen. Data for the mlh1 rad18 strain (AID 175). The conditions noted are these: S. cerevisiae mlh1 rad18 strain growth inhibition, stronger effect = higher value. Put shortly: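 Steps: expose repair-defective yeast to compound; measure growth; express inhibition against vehicle-treated controls.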
The mark [7] stands for this setting: at 5.0 µM (retest, dose inferred, filed as 0.5).
Where [8] appears, read: at 50.0 µM (retest, dose inferred, filed as 5.0).

Each structure is given as a SMILES string. The panel holds about 79,000 compounds, 15% with a hit somewhere; the sample as a whole holds those more often. Unmarked numbers belong to inactive results. Activity calls are given as the source filed them. Cut-off read from the data, not from the text of the source: active = growth inhibition above about 70%; inactive = the rest.

Regarding `Oc1cc(C(c2ccccc2)c2ccccc2)c2ccccc2c1O`, the growth inhibition in assay [1] (setting [7]) is 17%; in assay [1] (setting [8]), 1%; in assay [1] (at 50.0 µM), 97.6% (active); in assay [2] (setting [7]), 26%; in assay [2] (setting [8]), 8%; in assay [2] (at 50.0 µM), 98.5% (active). Besides, the growth inhibition is 20% in assay [3] (setting [7]); 1% in assay [3] (setting [8]); 98.5% (active) in assay [3] (at 50.0 µM); 13% in assay [4] (setting [7]); 0% in assay [4] (setting [8]); 97.7% (active) in assay [4] (at 50.0 µM). For the same compound, the growth inhibition was 10% in assay [5] (setting [7]); 2% in assay [5] (setting [8]); 98.2% (active) in assay [5] (at 50.0 µM); 34% in assay [6] (setting [7]); 1% in assay [6] (setting [8]); 97.8% (active) in assay [6] (at 50.0 µM).

Take `CCC[n+]1ccc(/C=N\NC(N)=S)c2ccccc21`: the growth inhibition was 22% in assay [1] (setting [7]); 38% in assay [1] (setting [8]); 38.2% in assay [1] (at 50.0 µM); 19% in assay [2] (setting [7]); 36% in assay [2] (setting [8]); -16.4% in assay [2] (at 50.0 µM). Also, the growth inhibition was 21% in assay [3] (setting [7]); 38% in assay [3] (setting [8]); 6.2% in assay [3] (at 50.0 µM); 9% in assay [4] (setting [7]); 34% in assay [4] (setting [8]); 5.25% in assay [4] (at 50.0 µM). The growth inhibition in assay [5] (setting [7]) is 15%; in assay [5] (setting [8]), 42%; in assay [5] (at 50.0 µM), -6.7%; in assay [6] (setting [7]), 17%; in assay [6] (setting [8]), 33%; in assay [6] (at 50.0 µM) it was -41.6%.

On to `CC(O)c1c2c(cc3c1CC1(C3)Cc3cc4c(c(C(C)O)c3C1)CCC4)CCC2` (configuration not stated), for which the growth inhibition in assay [1] (setting [7]) was -18%; in assay [1] (setting [8]) it was 98% (active); in assay [1] (at 50.0 µM) it was 71.1% (active); in assay [2] (setting [7]) it was -6%; in assay [2] (setting [8]) it was 97% (active); in assay [2] (at 50.0 µM), 81.4% (active). Besides, the growth inhibition was -34% in assay [3] (setting [7]); 97% (active) in assay [3] (setting [8]); 85.9% (active) in assay [3] (at 50.0 µM); 1% in assay [4] (setting [7]); 97% (active) in assay [4] (setting [8]); 86.7% (active) in assay [4] (at 50.0 µM). Further, the growth inhibition is -50% in assay [5] (setting [7]); 97% (active) in assay [5] (setting [8]); 87.2% (active) in assay [5] (at 50.0 µM); -17% in assay [6] (setting [7]); 97% (active) in assay [6] (setting [8]); 88.3% (active) in assay [6] (at 50.0 µM).

Consider `CC(C)NC(=O)CN1C(=O)NC(C)(c2ccccc2)C1=O` (configuration not stated), for which the growth inhibition in assay [1] (setting [7]) is -4%; in assay [1] (setting [8]) it was -1%; in assay [1] (at 50.0 µM), 75.5% (active); in assay [2] (setting [7]) it was 6%; in assay [2] (setting [8]), 8%; in assay [2] (at 50.0 µM) it was 67%. In addition, the growth inhibition in assay [3] (setting [7]) was -4%; in assay [3] (setting [8]), 11%; in assay [3] (at 50.0 µM) it was 53.5%; in assay [4] (setting [7]), 2%; in assay [4] (setting [8]), -3%; in assay [4] (at 50.0 µM) it was 90.8% (active). Moreover, the growth inhibition is -3% in assay [5] (setting [7]); 1% in assay [5] (setting [8]); 79.2% (active) in assay [5] (at 50.0 µM); 11% in assay [6] (setting [7]); 13% in assay [6] (setting [8]); 70.3% (active) in assay [6] (at 50.0 µM).

For `CC(=O)N/N=C/c1ccc([N+](=O)[O-])o1`, the growth inhibition in assay [1] (setting [7]) is 13%; in assay [1] (setting [8]), 34%; in assay [1] (at 50.0 µM), 70.2% (active); in assay [2] (setting [7]) it was 2%; in assay [2] (setting [8]), 22%; in assay [2] (at 50.0 µM), 43.1%. In addition, the growth inhibition in assay [3] (setting [7]) is 12%; in assay [3] (setting [8]) it was 50%; in assay [3] (at 50.0 µM) it was 81.8% (active); in assay [4] (setting [7]), 5%; in assay [4] (setting [8]) it was 13%; in assay [4] (at 50.0 µM), 35.5%. Further, the growth inhibition is 5% in assay [5] (setting [7]); 22% in assay [5] (setting [8]); 58.5% in assay [5] (at 50.0 µM); 17% in assay [6] (setting [7]); 61% in assay [6] (setting [8]); 84.8% (active) in assay [6] (at 50.0 µM).

For the compound `COc1ccc2c(c1)C1(C)CCCC(C)(C(=O)O)C1C(Br)C2=O` (configuration not stated), the growth inhibition in assay [1] (setting [7]) is 6%; in assay [1] (setting [8]) it was 91% (active); in assay [1] (at 50.0 µM), 69.8%; in assay [2] (setting [7]) it was 20%; in assay [2] (setting [8]), 98% (active); in assay [2] (at 50.0 µM), 46.6%. Moreover, the growth inhibition in assay [3] (setting [7]) was -12%; in assay [3] (setting [8]), 97% (active); in assay [3] (at 50.0 µM), 84% (active); in assay [4] (setting [7]), -8%; in assay [4] (setting [8]), 96% (active); in assay [4] (at 50.0 µM), 37.4%. Moreover, the growth inhibition in assay [5] (setting [7]) was 6%; in assay [5] (setting [8]) it was 96% (active); in assay [5] (at 50.0 µM), 35.2%; in assay [6] (setting [7]), 21%; in assay [6] (setting [8]), 96% (active); in assay [6] (at 50.0 µM), 72.2% (active).

For `CCCCCCCCCCCCNC(=O)C[n+]1cccc(C(=O)N(C)C)c1`, the growth inhibition in assay [1] (setting [7]) is -5%; in assay [1] (setting [8]), 33%; in assay [1] (at 50.0 µM), 68.3%; in assay [2] (setting [7]) it was -24%; in assay [2] (setting [8]) it was -13%; in assay [2] (at 50.0 µM), 58%. The growth inhibition in assay [3] (setting [7]) is -17%; in assay [3] (setting [8]) it was 46%; in assay [3] (at 50.0 µM), 91.4% (active); in assay [4] (setting [7]) it was -15%; in assay [4] (setting [8]), 13%; in assay [4] (at 50.0 µM) it was 24.6%. Further, the growth inhibition is -9% in assay [5] (setting [7]); 21% in assay [5] (setting [8]); 3.35% in assay [5] (at 50.0 µM); 7% in assay [6] (setting [7]); 44% in assay [6] (setting [8]); 53.4% in assay [6] (at 50.0 µM).

Consider `O=C1c2ccccc2C(=O)c2c1ccc(O)c2O`, for which the growth inhibition is 79% (active) in assay [1] (setting [7]); 96% (active) in assay [1] (setting [8]); 83.3% (active) in assay [1] (at 50.0 µM); 75% (active) in assay [2] (setting [7]); 94% (active) in assay [2] (setting [8]); 75.8% (active) in assay [2] (at 50.0 µM). Further, the growth inhibition in assay [3] (setting [7]) is 91% (active); in assay [3] (setting [8]), 94% (active); in assay [3] (at 50.0 µM), 81.5% (active); in assay [4] (setting [7]), 23%; in assay [4] (setting [8]) it was 63%; in assay [4] (at 50.0 µM) it was 65.7%. For the same compound, the growth inhibition in assay [5] (setting [7]) was 80% (active); in assay [5] (setting [8]), 93% (active); in assay [5] (at 50.0 µM) it was 77.9% (active); in assay [6] (setting [7]), 90% (active); in assay [6] (setting [8]) it was 96% (active); in assay [6] (at 50.0 µM), 79% (active).

For `NC(CCl)=NCC1C2CC3CC(C2)CC1C3` (configuration not stated), the growth inhibition in assay [1] (setting [7]) was 14%; in assay [1] (setting [8]), 99% (active); in assay [1] (at 50.0 µM), 87.9% (active); in assay [2] (setting [7]), 11%; in assay [2] (setting [8]), 99% (active); in assay [2] (at 50.0 µM), 90.2% (active). The growth inhibition was 11% in assay [3] (setting [7]); 99% (active) in assay [3] (setting [8]); 90.8% (active) in assay [3] (at 50.0 µM); -3% in assay [4] (setting [7]); 99% (active) in assay [4] (setting [8]); 84.5% (active) in assay [4] (at 50.0 µM). In addition, the growth inhibition is 10% in assay [5] (setting [7]); 98% (active) in assay [5] (setting [8]); 89.2% (active) in assay [5] (at 50.0 µM); 19% in assay [6] (setting [7]); 99% (active) in assay [6] (setting [8]); 89.9% (active) in assay [6] (at 50.0 µM).
